Assay outcomes deposited in PubChem BioAssay by National Center for Advancing Translational Sciences (NCATS).
D2 ag-1: HTS Assay for Allosteric Agonists of the Human D2 Dopamine Receptor: Primary Screen for Agonists | HEK293 T-REx D2 cells, calcium flux agonist mode | 340,000 tested, 0.53% active | activation, % at 2 µM;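 active means activation over 3 SD above normal in the single-dose calcium agonist read, cut at about 30% in these data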
Target sequence (P14416 whole entry, looked up): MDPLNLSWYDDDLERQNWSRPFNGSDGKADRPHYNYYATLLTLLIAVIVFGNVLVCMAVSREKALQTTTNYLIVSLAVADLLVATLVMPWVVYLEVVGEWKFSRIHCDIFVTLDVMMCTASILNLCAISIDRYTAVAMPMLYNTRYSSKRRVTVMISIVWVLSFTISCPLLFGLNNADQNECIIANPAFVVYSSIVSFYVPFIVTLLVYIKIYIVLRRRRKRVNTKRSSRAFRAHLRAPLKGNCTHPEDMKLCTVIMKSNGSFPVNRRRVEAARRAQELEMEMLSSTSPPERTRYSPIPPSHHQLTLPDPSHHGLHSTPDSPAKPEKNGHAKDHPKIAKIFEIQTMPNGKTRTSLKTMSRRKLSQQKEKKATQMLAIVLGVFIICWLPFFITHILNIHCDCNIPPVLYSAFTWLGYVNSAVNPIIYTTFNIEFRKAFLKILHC
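Agonism scored from kinetic calcium signal (1 read/sec, 180 s) following compound pin transfer, after a 10 s baseline. Cells: HEK293 Trex line expressing inducible D2 receptor coupled to calcium, dye-loaded after overnight culture at 30 C.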
D2 PAM-1: HTS Assay for Positive Allosteric Modulators of the Human D2 Dopamine Receptor: Primary Screen for Potentiators | D(2) dopamine receptor (Homo sapiens), P14416 | HEK293 T-REx D2, calcium flux, EC20 dopamine potentiation | potentiation, % at 10 µM | 340,000 tested, 0.34% active | AID 485347, 2010;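 active means potentiation over 3 SD above the plate norm, cut at about 30% in these data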
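Tetracycline-induced HEK293 T-REx cells force-coupled to calcium signalling expressed D2; compounds were pin-added after a 10 s baseline, read kinetically 180 s, then an EC20 dopamine challenge followed with a further 180 s calcium read.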
D2 PAM-2: Beta-Arrestin HTS for Positive Allosteric Modulators of the Human D2 Dopamine Receptor: Potentiators. D(2) dopamine receptor (Homo sapiens), P14416. DiscoveRx D2 beta-arrestin cells, luminescence, 90 min; 100% = 57 uM dopamine signal. potentiation, % (test concentration not listed). 360,000 tested, 0.23% active. AID 624464, 2012; in the data active means potentiation above about 50%; inconclusive means mostly about 30% to 49%
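D2 cells co-treated with compound plus 50 nM dopamine (EC20) for 90 min at 37 deg C to detect potentiation. Beta-arrestin recruitment was read as enzyme-fragment luminescence after 1 h at ambient temperature. Full response was set by 57 uM dopamine.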
D2 ag-2: Beta-Arrestin HTS for Positive Allosteric Modulators of the Human D2 Dopamine Receptor: Agonists; D(2) dopamine receptor (Homo sapiens), P14416; DiscoveRx PathHunter D2 beta-arrestin, luminescence, 90 min; 100% = 57 uM dopamine signal; activation, % (test concentration not listed); 360,000 tested, 0.084% active; AID 624465, 2012; in the data active means activation above about 40%; inconclusive means between about 15% and that limit
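Agonist mode: compounds alone added to overnight-plated D2 PathHunter cells for 90 min at 37 C, with 57 uM final dopamine (EC100) defining full response. Beta-arrestin recruitment detected by chemiluminescent reagent, read after 1 h at ambient temperature.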
D2 antagonist: HTS Assay for Allosteric Antagonists of the Human D2 Dopamine Receptor: Primary Screen for Antagonists | D(2) dopamine receptor (Homo sapiens), P14416 | HEK293 TREx D2 cells, calcium flux, dopamine EC80 | inhibition, % at 10 µM | 340,000 tested, 2% active; in the data active means inhibition above about 30%; inactive means below that, where a call was filed
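Measurement of antagonist activity uses fluorescent calcium dye in inducible HEK293 T-REx D2 cells: 10 s baseline, compound addition with 180 s read, EC80 dopamine addition with a further 180 s read.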
A number is an active result. Shown are actives, neighbours in structure and some others; about 2.4% of the full set was active somewhere.

For CCN(CC)CCNC(=O)c1cc(Nc2ccc(OC)c(OC)c2)nc2ccccc12 the results were D2 ag-1 inactive, D2 PAM-1 inactive, D2 PAM-2 inactive, D2 ag-2 inactive and D2 antagonist 43.
O=C(c1cccs1)N1CCN=C1SCc1ccc(Cl)cc1 was read as D2 ag-1 inactive, D2 PAM-1 inactive, D2 PAM-2 inactive, D2 ag-2 inactive and D2 antagonist inactive.
For Cc1cc(C(=O)CSc2nc3ccccc3c(=O)[nH]2)c(C)n1C the results were D2 ag-1 inactive, D2 PAM-1 39, D2 PAM-2 inactive, D2 ag-2 inactive and D2 antagonist inactive.
For Cc1ccc(OCC(=O)NCC2(N(C)C)CCCCC2)cc1C the results were D2 ag-1 inactive and D2 PAM-1 inactive.
Cc1cccc(C)c1NC(=O)CN1C(=O)N(C)Cc2ccccc21 was read as D2 ag-1 inactive, D2 PAM-1 inactive, D2 PAM-2 inactive, D2 ag-2 inactive and D2 antagonist 45.
For CCCCCCn1c(=O)[nH]c2nc3cc(N)ccc3nc2c1=O the results were D2 ag-1 85, D2 PAM-1 inactive, D2 PAM-2 60, D2 ag-2 inactive and D2 antagonist 32.
COc1ccc(N2CCN(C(=O)CCS(=O)(=O)c3cc4c(cc3Cl)NC(=O)CO4)CC2)cc1 was read as D2 ag-1 inactive and D2 PAM-1 inactive.
Screening CCNc1nc(Oc2ccc(=O)n(-c3ccccc3)n2)nc(N(C)C)n1 returned D2 ag-1 inactive, D2 PAM-1 inactive, D2 PAM-2 inconclusive, D2 ag-2 inactive and D2 antagonist inactive.
For CN1C(=O)/C(=C\c2ccc(OC(=O)c3ccco3)cc2)SC1=S the results were D2 ag-1 inactive, D2 PAM-1 inactive, D2 PAM-2 inactive, D2 ag-2 inactive and D2 antagonist 48.1.
Screening CC1=C(C(=O)Nc2ccccc2)C(c2cccs2)n2nnnc2N1 (stereo not given) returned D2 ag-1 inactive, D2 PAM-1 inactive, D2 PAM-2 inactive, D2 ag-2 inactive and D2 antagonist 36.
`Cc1ccccc1C(=O)N(Cc1nc(-c2ccc(Cl)cc2)no1)C(C)C` gave D2 ag-1 inactive and D2 PAM-1 inactive.
Screening CON/C=C(\C=Nc1ccccc1)c1ncc(C(F)(F)F)cc1Cl returned D2 ag-1 inactive, D2 PAM-1 34, D2 PAM-2 inactive, D2 ag-2 inactive and D2 antagonist inactive.
For Cc1cc(=O)n(CCO)c(O)c1C#N the results were D2 ag-1 inactive, D2 PAM-1 inactive, D2 PAM-2 52, D2 ag-2 inactive and D2 antagonist inactive.
For CC(C)OP(=O)(OC(C)C)C(Nc1ccc(C(=O)O)cc1)c1ccccc1 (stereo not given) the results were D2 ag-1 inactive, D2 PAM-1 30, D2 PAM-2 inactive, D2 ag-2 inactive and D2 antagonist inactive.
CC(OC(=O)Cn1c(C(F)(F)F)nc2ccccc21)C(N)=O (stereo not given) was read as D2 ag-1 inactive, D2 PAM-1 inactive, D2 PAM-2 inactive, D2 ag-2 inactive and D2 antagonist 40.
O=C1CC2(CCCC2)CC(=O)N1CCCCN1CCN(c2ncccn2)CC1 was read as D2 ag-1 inactive, D2 PAM-1 inactive, D2 PAM-2 inactive, D2 ag-2 inactive and D2 antagonist 87.9.
Screening COc1ccc(NC(=O)c2[nH]nc3c2CSc2ccccc2-3)c(OC)c1 returned D2 ag-1 inactive and D2 PAM-1 inactive.
COc1ccc(/C=N/NC(=O)c2nn(-c3ccc(C)c(C)c3)c(=O)c3ccccc23)cc1 was read as D2 ag-1 inactive, D2 PAM-1 inactive, D2 PAM-2 inactive, D2 ag-2 inactive and D2 antagonist 45.
`Cc1ccc(N(C)C(=O)c2noc3c2CCCCC3)cc1C` gave D2 ag-1 inactive and D2 PAM-1 inactive.
For CC(C)(C)c1ccc(OC(=O)N2CCOCC2)cc1 the results were D2 ag-1 inactive, D2 PAM-1 inactive, D2 PAM-2 inactive, D2 ag-2 inactive and D2 antagonist 31.9.
